Data from PubChem BioAssay (NCATS).
Results filed as inconclusive are left out. A call without a number means that no potency is given here. Unmarked numbers belong to inactive results. Active and inactive are the calls of the source. The call rests on the fitted dose curve; in most records, active means well fitted curve in the direction sought with a large enough effect; inconclusive means small, poorly fitted or top-dose-only effect, or another doubt; inactive means no such curve, though single readings can be large; an effect the other way counts as inactive or inconclusive.

Legend:
[1] = P-glycoprotein substrates identified in KB-3-1 adenocarcinoma cell line, qHTS therapeutic library screen (AID 1346986); further: nearly all actives have a fitted effect of over 60% in size;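 further: potency is for cytotoxicity meaning loss of cell viability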
In short: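 Compounds were tested in dose-response against KB-3-1 and KB-8-5-11 cells at 37 degree C for 72 h, and viability was measured by luminescence. AC50 values came from curve fitting with class-based activity calls.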

[2] = P-glycoprotein substrates identified in KB-8-5-11 adenocarcinoma cell line, qHTS therapeutic library screen (AID 1346987); further: nearly all actives have a fitted effect of over 65% in size; on activity change, negative = cytotoxicity: series mostly up to about 44 µM
In short: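 P-gp-mediated resistance screen: KB-8-5-11 cells treated 72 h with compounds in dose-response. CellTiter-Glo viability.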
Potency means the concentration at half of the fitted maximal effect.

Cc1cc(=O)oc2c(C=O)c(O)ccc12
Potency [1]: inactive | Potency [2]: inactive

COc1nc2sc(C(=O)NC3CC3)c(N)c2c(C)c1Cl
Potency [1]: inactive | Potency [2]: inactive

COc1ccc(N2CCOCC2)c2sc(NC(=O)N3CCC(C)(O)CC3)nc12
Potency [1]: inactive | Potency [2]: inactive

CN[C@@H]1[C@H](O[C@H]2[C@H](O[C@@H]3[C@@H](O)[C@H](O)[C@@H](N=C(N)N)[C@H](O)[C@H]3N=C(N)N)O[C@@H](C)[C@]2(O)C=O)O[C@@H](CO)[C@H](O)[C@H]1O
Potency [1]: inactive | Potency [2]: inactive

O=C(O)c1cc(-c2c(-c3ccccc3)nn3ccccc23)n[nH]c1=O
Potency [1]: inactive | Potency [2]: inactive

CC(C)(O)c1ccc2c(c1)C(O)C[C@H]1[C@](C)(C(=O)O)CCC[C@]21C (some centres undefined)
Potency [1]: inactive | Potency [2]: inactive

CCCCNc1ncc2c(-c3ccc(F)cc3)nn(CC3CCC(N)CC3)c2n1 (centres undefined)
Potency [1]: 2000 nM (active) | Potency [2]: 1780 nM (active)

COc1c2c(c(C)c3c1C(=O)OC3)OC1(C)CC(O)C(C(C)(C)O)C(C)(CCC(=O)O)C1C2 (centres undefined)
Potency [1]: inactive | Potency [2]: inactive

Cc1ccc(Cc2c(C)nc3nc(SCC(=O)NCCN4CCNCC4)nn3c2C)cc1
Potency [1]: inactive | Potency [2]: inactive

C[C@@H]1O[C@@H](O[C@H]2[C@@H](OC(=O)[C@]34CCC(C)(C)CC3C3=CCC5[C@@]6(C)C[C@H](O)[C@H](O[C@@H]7O[C@H](C(=O)O)[C@@H](O)[C@H](O)[C@H]7O)[C@@](C)(C(=O)O)C6CC[C@@]5(C)[C@]3(C)CC4)OC[C@H](O)[C@@H]2O)[C@H](O)[C@H](O)[C@H]1O[C@@H]1OC[C@@H](O)[C@H](O)[C@H]1O (some centres undefined)
outcome [1]: inactive [at 9.29 µM] | activity change, negative = cytotoxicity [2]: 1.24% [at 9.29 µM]

O=C1OCc2cc3cccc(O[C@@H]4O[C@H](CO)[C@@H](O)[C@H](O)[C@H]4O)c3c(O)c21
Potency [1]: inactive | Potency [2]: inactive

C/C(=C\CCC1(C)C2CCC(C2)C1(C)O)C(=O)O (centres undefined)
Potency [1]: inactive | Potency [2]: inactive

COc1ccc(C(O)C(C)OC2OC(CO)C(O)C(O)C2O)cc1 (centres undefined)
Potency [1]: inactive | Potency [2]: inactive

COC(=O)CCSCc1ccc(-c2onc(C)c2NC(=O)OC(C)c2ccccc2Cl)cc1 (centres undefined)
Potency [1]: inactive | Potency [2]: inactive

CC(C)=CCC[C@](C)(O)[C@H]1CC[C@]2(C)[C@@H]1[C@H](O)CC1[C@@]3(C)CC[C@H](O)C(C)(C)C3[C@@H](O[C@@H]3O[C@H](CO)[C@@H](O)[C@H](O)[C@H]3O[C@@H]3OC[C@@H](O)[C@H](O)[C@H]3O)C[C@]12C (some centres undefined)
Potency [1]: inactive | Potency [2]: inactive

CC1(C)CC[C@]2(C(=O)O)CC[C@]3(C)C(=CCC4[C@@]5(C)C[C@@H](O)[C@H](O)C(C)(C)C5CC[C@]43C)C2C1 (some centres undefined)
Potency [1]: inactive | Potency [2]: inactive

CC(=O)O[C@@H]1[C@@H](OC(=O)/C=C/c2ccccc2)[C@@H](OC(C)=O)[C@H](O[C@H]2[C@@H]3C=CO[C@@H](O[C@@H]4O[C@H](CO)[C@@H](O)[C@H](O)[C@H]4O)[C@@H]3[C@@]3(CO)O[C@@H]23)O[C@H]1C
Potency [1]: inactive | Potency [2]: inactive

CC1=C(C(=O)O)/C(=C\CO[C@@H]2O[C@H](CO)[C@@H](O)[C@H](O)[C@H]2O)C(OC(=O)/C=C\c2ccc(O)cc2)C1 (some centres undefined)
Potency [1]: inactive | Potency [2]: inactive

CCC(O)(C(=O)OCc1ccccc1NC(=O)CCC(=O)O)C(C)O (centres undefined)
Potency [1]: inactive | Potency [2]: inactive

CC1=C(/C=C/C(C)=C\C=C\C(C)=C/C(=O)O)C(C)(C)CCC1
Potency [1]: inactive | Potency [2]: inactive

CC(=O)O[C@]1(C(C)=O)CC[C@H]2[C@@H]3C[C@H](C)C4=CC(=O)C=C[C@]4(C)[C@@]3(F)[C@@H](O)C[C@@]21C
Potency [1]: inactive | Potency [2]: inactive

COc1c2ccoc2cc2oc(CO[C@@H]3O[C@H](CO)[C@@H](O)[C@H](O)[C@H]3O)cc(=O)c12
Potency [2]: inactive

CC1C=CC2CCCCC2C1CCC1CC(O)CC(=O)O1 (centres undefined)
Potency [2]: inactive

Cc1cc(C(N)=O)ccc1-n1c(CCC(=O)O)ccc1-c1ccc(-n2ccnc2)cc1
Potency [2]: inactive

COc1ncc2cc(C(=O)Nc3cc(C(=O)NCc4cccc(Cl)c4)ccc3Cl)c(=O)[nH]c2n1
Potency [2]: 5800 nM (active)

CC12CCC(OC3OC(CO)C(O)C(OC4OC(CO)C(O)C(O)C4O)C3O)CC1=CCC1C2CCC2(C)/C(=C3/COC(=O)C3)CCC12O (centres undefined)
Potency [2]: inactive

COC(=O)CC(C)(O)CC(=O)OCc1ccc(O[C@@H]2O[C@H](CO)[C@@H](O)[C@H](O)[C@H]2O)cc1 (some centres undefined)
Potency [2]: inactive

O=C(N/N=C/c1ccc(O)c(O)c1)c1cc2ccccc2cc1O
Potency [2]: inactive
